Screening results: PubChem, National Center for Advancing Translational Sciences (NCATS)
TSHR antag: blocks TSH signaling through the human TSH receptor; activity change, negative = inhibition, % at 11.5 µM; P16473; TSHR-expressing cells, TSH-stimulated cAMP HTRF, 2 h; stronger effect = lower value; AID 504810; hit rate 0.2% among 330,000;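 active = activity change below a set negative limit, meaning inhibition stronger than a set level, cut at about -70% in these data; inconclusive = activity change between two set negative limits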
Target sequence (P16473 whole entry, looked up): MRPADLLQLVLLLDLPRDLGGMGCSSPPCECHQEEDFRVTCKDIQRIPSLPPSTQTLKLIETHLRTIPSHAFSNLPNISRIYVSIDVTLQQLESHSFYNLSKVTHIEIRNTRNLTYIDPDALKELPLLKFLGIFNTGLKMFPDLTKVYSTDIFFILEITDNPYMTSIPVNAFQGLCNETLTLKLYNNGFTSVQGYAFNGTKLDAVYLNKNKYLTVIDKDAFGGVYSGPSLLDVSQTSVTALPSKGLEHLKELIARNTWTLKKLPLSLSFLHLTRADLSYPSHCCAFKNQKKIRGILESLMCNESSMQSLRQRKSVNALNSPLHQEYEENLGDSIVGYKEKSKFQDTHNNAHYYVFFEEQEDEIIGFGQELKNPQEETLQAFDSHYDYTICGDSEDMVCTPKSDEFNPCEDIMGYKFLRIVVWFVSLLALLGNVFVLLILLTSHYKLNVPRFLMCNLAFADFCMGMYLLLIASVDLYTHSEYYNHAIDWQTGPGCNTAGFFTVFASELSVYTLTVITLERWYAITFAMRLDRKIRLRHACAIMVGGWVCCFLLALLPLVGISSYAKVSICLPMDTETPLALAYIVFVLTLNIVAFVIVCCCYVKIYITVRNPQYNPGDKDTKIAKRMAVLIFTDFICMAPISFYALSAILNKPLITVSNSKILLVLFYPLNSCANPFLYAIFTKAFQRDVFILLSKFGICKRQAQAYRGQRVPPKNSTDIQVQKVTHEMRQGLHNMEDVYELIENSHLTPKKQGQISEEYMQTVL
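Cell-based HTRF cAMP assay; TSHR cells + compound, TSH EC80 (4nM final), 2 h, 37 deg C. Lysis with anti-cAMP cryptate and cAMP-d2, 30 min RT, read 665/620 nm.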
ELG1 DNA repair: inhibitors of ELG1-dependent DNA repair in HEK293T cells. HEK293T ELG1-luciferase reporter, luminescence, 16 h; DNA damage induced by 5-fluorouridine. Potency, µM (top dose mostly 46.1 µM), most hits filed as inhibitors. hit rate 2.3% among 330,000. AID 504467; also: nearly all actives have a fitted effect of over 55% in size
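Step one: seed 2,000 cells per well. Step two: pin-transfer compound or DMSO alongside 5-fluorouridine. Step three: incubate 16 hr, 37 °C, 5% CO2. Step four: add ONE-Glo, wait 30 min, read luminescence.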
Gal4-VP16 FLuc: counter-screen for ROR gamma inhibitors: Gal4-VP16 reporter | Drosophila S2 Gal4-VP16 UAS-luciferase, luminescence, 20 h | Potency, µM (highest dose often 53.6 µM), usual class: inhibitors | hit rate 3.5% among 310,000;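 also: Gal4-VP16 expression switched on by copper sulfate through the metallothionein promoter; nearly all actives have a fitted effect of over 50% in size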
RORg inh: ROR gamma (mouse) transcription inhibition; Drosophila S2 Gal4-RORgamma UAS-luciferase reporter, 20 h; Potency, µM (series often up to 53.6 µM), most hits filed as inhibitors; P51450; hit rate 5.4% among 310,000; also: nearly all actives have a fitted effect of over 60% in size
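Drosophila S2 cells stably expressing Gal4-DBD/mouse RORγ fusion under metallothionein promoter plus UAS-luciferase; compound 1 h, then 700 uM CuSO4 induction for 20 h at ambient temperature; inhibition read as reduced luminescence.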
Coupling enz: inhibits coupling enzyme system, counter-screen for aldolase hits | coupling enzyme system counterscreen, AmpLite Red fluorescence | activity change, negative = inhibition, % at 58.2 µM, hits read low | hit rate 0.67% among 290,000; in the data active = activity change below about -30%
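Fluorescence at 525 nm excitation and 598 nm emission measured inhibition of the coupled detection system without aldolase. Compounds (at 57.5 uM final) were preincubated 10 min at room temperature with coupling enzyme reagent before a 20 min substrate/AmpLite Red step.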
Large screens that a line does not name were inactive. In the library only some 8% were active in any assay of this set; here they are far more common. Unless noted, calls follow the shape of the dose curve; as a rule, active = well fitted curve in the direction sought with a large enough effect; inconclusive = small, poorly fitted or top-dose-only effect, or another doubt; inactive = no such curve, though single readings can be large; an effect the other way counts as inactive or inconclusive.

Cc1cc(NC(=O)/C=C/c2cccc(Cl)c2)n(-c2nc3ccccc3[nH]2)n1	ELG1 DNA repair inconclusive, Gal4-VP16 FLuc inconclusive, RORg inh inconclusive
COC1CC(O[C@H]2/C(C)=C/CC3CC(C[C@]4(CCC(C)C(C5CCCCC5)O4)O3)OC(=O)[C@H]3C=C(C)/C(=N/O)C4OC/C(=C\C=C\[C@@H]2C)[C@@]43O)OC(C)C1O (stereo not given in full)	none (no result: TSHR antag, ELG1 DNA repair)
CC1CCN(C(=S)c2cn(Cc3ccccc3F)c3ccccc23)CC1	Gal4-VP16 FLuc 4.5µM, RORg inh 0.89µM
COc1ccc(OCCC(=O)Nc2nccs2)cc1	Gal4-VP16 FLuc inconclusive, RORg inh inconclusive
CCc1ccc(-n2c(C)n[nH]c2=S)cc1	Gal4-VP16 FLuc inconclusive, RORg inh 10µM
CCOC(=O)C1=C(c2ccccc2)NC(=S)NC1c1ccc(C)c([N+](=O)[O-])c1 (stereo not given)	ELG1 DNA repair inconclusive, Gal4-VP16 FLuc 11.2µM, RORg inh inconclusive
COc1cc(/C=C2\SC(N3CCc4ccccc4C3)=NC2=O)cc(OC)c1OC	ELG1 DNA repair 18µM, RORg inh inconclusive
O=C(COC(=O)c1cc[n+]([O-])cc1)Nc1cc([N+](=O)[O-])ccc1Cl	none (no result: Gal4-VP16 FLuc, RORg inh, Coupling enz)
COc1ccc(NC(=O)c2cccnc2)cc1	ELG1 DNA repair inconclusive
O=C(NNc1nc2ccc(F)cc2s1)c1cccc(F)c1	ELG1 DNA repair inconclusive, Gal4-VP16 FLuc inconclusive, RORg inh 3.98µM
CC(C)NC(=S)N/N=C/c1cccs1	Gal4-VP16 FLuc 1.1µM, RORg inh 0.79µM
Cc1cccc(CNc2ncnc3ccc(-c4c(C)noc4C)cc23)c1	RORg inh 2µM (no result: TSHR antag, ELG1 DNA repair)
CCOC(=O)/C(=C\c1ccc(OC(F)F)cc1)C1=Nn2c(nnc2-c2ccc(Cl)cc2)SC1	ELG1 DNA repair 12µM, Gal4-VP16 FLuc 5.6µM, RORg inh 6.3µM
COC(/C(=N/O)c1ccc(Cl)cc1)c1ccccc1 (stereo not given)	ELG1 DNA repair inconclusive, Gal4-VP16 FLuc 4.47µM, RORg inh 5.62µM
COc1cc(C(=O)NCC(c2ccccc2)N(C)C)ccc1OCc1c(C)noc1C (stereo not given)	none (no result: Gal4-VP16 FLuc, RORg inh, Coupling enz)
Cc1cccc(C2(c3cccc(C)c3)CC2C(=O)NCC2CCCO2)c1 (stereo not given)	none
COc1ccc(COC(=O)CCS(=O)(=O)c2ccc(C)cc2)cc1F	none (no result: Gal4-VP16 FLuc, RORg inh, Coupling enz)
Cc1ccc(-c2cc(-c3ccccc3Cl)[nH]n2)c(O)c1	ELG1 DNA repair inconclusive, Gal4-VP16 FLuc inconclusive, RORg inh inconclusive
CC1(C)S[C@@H]2[C@H](NC(=O)[C@H](NC(=O)N3CCN(S(C)(=O)=O)C3=O)c3ccccc3)C(=O)N2[C@H]1C(=O)O	none (no result: TSHR antag, ELG1 DNA repair, Coupling enz)
C[C@H](CO)N1C[C@H](C)[C@@H](CN(C)C(=O)Nc2ccc3c(c2)OCO3)Oc2c(NC(=O)Cc3ccccc3)cccc2C1=O	none (no result: Gal4-VP16 FLuc, RORg inh, Coupling enz)
O=C(Nc1nccs1)c1ccc([N+](=O)[O-])cc1Cl	Gal4-VP16 FLuc inconclusive, RORg inh 11.2µM
COc1cccc(-c2ncc3ccccc3c2COC(=O)CCCC(=O)O)c1	none (no result: Gal4-VP16 FLuc, RORg inh, Coupling enz)
COc1ccc(C(=O)OCC(=O)Nc2nnc(-c3ccccc3)o2)cc1	Gal4-VP16 FLuc 5.01µM, RORg inh 3.98µM
CCN(CC)S(=O)(=O)c1ccc(N2CCCC2)c(NC(=O)C2=NN(c3ccccc3)C(=O)CC2)c1	none (no result: Gal4-VP16 FLuc, RORg inh, Coupling enz)
COc1cccc(CNC(=O)CCC(=O)N2CCOCC2)c1	none (no result: Gal4-VP16 FLuc, RORg inh, Coupling enz)
COc1ccc(-c2cc(-c3ccccc3O)[nH]n2)cc1	ELG1 DNA repair inconclusive, Gal4-VP16 FLuc 15.8µM, RORg inh 6.31µM
CCC(C)(C)n1nnnc1C(c1ccc(F)cc1)N1CCN(C(=O)c2ccco2)CC1 (stereo not given)	none
CCN(CC)S(=O)(=O)c1ccc(C(=O)Nc2ncn(Cc3ccccc3)n2)cc1	none
Cc1nn(Cc2ccccc2)c(C)c1CNC(=O)CN=C1NS(=O)(=O)c2ccccc21	none (no result: Gal4-VP16 FLuc, RORg inh, Coupling enz)
CN(C)S(=O)(=O)c1ccc(NC(=S)NC(=O)C2CCC2)cc1	RORg inh inconclusive
COCCCn1cn[nH]c1=S	none
COc1ccc(-n2c(-c3cccc(C)c3[N+](=O)[O-])n[nH]c2=S)cc1	RORg inh 7.94µM
CCNC(=S)NC(=NCc1cccnc1)Nc1nc(C)cc(C)n1	Gal4-VP16 FLuc inconclusive, RORg inh 11.2µM
Cc1csc(NC(=O)c2nc(-c3ccccc3)n(-c3ccccc3)n2)n1	ELG1 DNA repair 15µM, Gal4-VP16 FLuc inconclusive, RORg inh inconclusive
CCOC(=O)C1=C(CSc2nc(C)ccc2C#N)OC(N)=C(C#N)C1c1cccc(OC)c1OC (stereo not given)	ELG1 DNA repair inconclusive, Gal4-VP16 FLuc inconclusive, RORg inh 20µM
CCOc1cc(/C=C/C(=O)c2ccc(C)cc2)ccc1OCC(=O)N(C)C	ELG1 DNA repair 18µM, RORg inh inconclusive
Cc1cccc(C)c1OCC(O)CN1CCC(CN2C(=O)c3cccc4cccc(c34)C2=O)CC1 (stereo not given)	ELG1 DNA repair 23.1µM
O=C(N/N=C/c1ccc(-c2ccccc2[N+](=O)[O-])o1)[C@H]1C[C@@H]1c1ccccc1	ELG1 DNA repair inconclusive, Gal4-VP16 FLuc 11.2µM, RORg inh inconclusive, Coupling enz -43.8
CC(C)COC(=O)c1ccc2c(c1O)C(=O)c1ccccc1C2=O	ELG1 DNA repair inconclusive, Gal4-VP16 FLuc inconclusive, Coupling enz -41
CCOc1ccc2nc(SC3CC(=O)N(c4ccc(OC)cc4OC)C3=O)sc2c1 (stereo not given)	ELG1 DNA repair inconclusive, Gal4-VP16 FLuc inconclusive, RORg inh 7.1µM
Cc1ccc(C(=O)NCc2ccco2)cc1Br	none
CN(Cc1ccccc1)C(=O)c1ccccc1N(C)S(=O)(=O)c1ccccc1	none (no result: Gal4-VP16 FLuc, RORg inh, Coupling enz)
COc1ccc(C(=O)NC(=S)NC(C)(C)C)cc1Br	ELG1 DNA repair inconclusive, Gal4-VP16 FLuc 7.9µM, RORg inh 2µM
CCCCOc1ccc(CSC(CC(=O)O)C(=O)O)cc1 (stereo not given)	RORg inh 2.2µM
CC1CCc2c(sc3nc(C(C)(C)C)nc(N4CCN(C(=O)CCl)CC4)c23)C1 (stereo not given)	ELG1 DNA repair inconclusive, Gal4-VP16 FLuc 13µM, RORg inh 13µM
Cc1ccc(C(OCC(O)CNC(CO)C(O)c2ccc([N+](=O)[O-])cc2)c2ccccc2)cc1 (stereo not given)	none
Cc1ccccc1NC(=S)NC(=O)COc1ccccc1C	Gal4-VP16 FLuc inconclusive, RORg inh 12.6µM (no result: Coupling enz)
O=C(Nc1cnc2ccccn2c1=O)c1ccc(Cl)cc1Cl	ELG1 DNA repair inconclusive, Gal4-VP16 FLuc inconclusive, RORg inh 2.5µM
CN1CCN(C(=S)c2cn(Cc3cccc(F)c3)c3ccccc23)CC1	RORg inh 13µM
Cc1cccc(C)c1NC(=O)NC1(C(=O)N2CCCCC2)CCCCC1	none
CC(=O)OC[C@@H]1O[C@@H](O/N=C2/C[C@@H](O)[C@@H](O)[C@@H]3[C@@H]4C(=O)N(C(C)(C)C)C(=O)[C@H]4CC[C@@H]23)[C@H](OC(C)=O)[C@H](OC(C)=O)[C@@H]1OC(C)=O	none (no result: TSHR antag, ELG1 DNA repair)
Cc1nc(Nc2ccc(C(=O)O)cc2)sc1-c1ccccc1	ELG1 DNA repair inconclusive
Cc1ccnc(N(C(=O)Nc2ccccc2)C2=NCC(C)(C)S2)c1	ELG1 DNA repair inconclusive, Gal4-VP16 FLuc inconclusive, RORg inh 11µM
Cc1cccc(Cl)c1OCCCCn1ccnc1	RORg inh 15.8µM
